Measurements from PubChem BioAssay (NCATS).
Where “and” joins values, the source holds several entries; their conditions need not be identical. Equal entries are not always repeated. Inconclusive results are not listed. Calls of active or inactive are those of the source. Unless noted, calls follow the shape of the full dose curve.

Tests used:
[1] = target: Glucocorticoid receptor (Homo sapiens) (UniProt P04150); assay: qHTS assay for small molecule agonists of glucocorticoid receptor signaling (AID 588532; active = well fitted curve in the direction sought with a large enough effect in the signal ratio, with a control signal flat; the % refers to the signal ratio;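 also: 100% = dexamethasone at 0.1 µM and 0% = DMSO only wells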); settings: HeLa MMTV-bla, beta-lactamase ratio, agonist, 18 h; activation: stronger effect = higher value, percent of dexamethasone control, DMSO zero
Sequence of Glucocorticoid receptor (Homo sapiens) (P04150 whole entry, looked up): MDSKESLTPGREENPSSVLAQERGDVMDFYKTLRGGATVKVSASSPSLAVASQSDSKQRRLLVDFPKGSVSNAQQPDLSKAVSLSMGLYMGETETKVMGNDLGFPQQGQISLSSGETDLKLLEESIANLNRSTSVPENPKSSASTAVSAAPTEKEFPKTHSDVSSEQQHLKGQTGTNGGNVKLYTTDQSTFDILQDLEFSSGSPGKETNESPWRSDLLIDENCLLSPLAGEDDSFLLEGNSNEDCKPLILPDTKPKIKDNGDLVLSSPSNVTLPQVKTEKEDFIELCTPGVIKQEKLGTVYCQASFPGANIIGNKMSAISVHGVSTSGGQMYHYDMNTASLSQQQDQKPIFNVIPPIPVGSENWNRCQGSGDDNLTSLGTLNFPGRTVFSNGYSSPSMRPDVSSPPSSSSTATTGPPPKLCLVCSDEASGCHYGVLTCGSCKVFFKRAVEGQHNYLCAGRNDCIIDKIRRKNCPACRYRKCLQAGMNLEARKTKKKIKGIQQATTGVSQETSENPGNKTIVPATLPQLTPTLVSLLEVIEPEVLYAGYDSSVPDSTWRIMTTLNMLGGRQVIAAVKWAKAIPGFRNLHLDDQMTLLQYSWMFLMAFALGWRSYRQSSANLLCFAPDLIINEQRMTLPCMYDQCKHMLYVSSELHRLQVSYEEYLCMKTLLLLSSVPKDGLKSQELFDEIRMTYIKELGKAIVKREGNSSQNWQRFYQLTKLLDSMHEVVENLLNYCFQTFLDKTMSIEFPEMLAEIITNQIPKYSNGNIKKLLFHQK
How it was run: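 Titration series, up to 92 uM, applied to GRE-bla HeLa cells for 18 h at 37 C. Detection by CCF4 FRET substrate after 2 h at RT.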

[2] = target: Glucocorticoid receptor (Homo sapiens) (UniProt P04150); assay: qHTS assay for small molecule antagonists of glucocorticoid receptor signaling (AID 588533; active = well fitted inhibition curve with a large enough effect in the signal ratio, with a control signal flat, not every such curve was filed as active; the % refers to the signal ratio;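 also: cells stimulated with 2 nM dexamethasone as agonist; % is scaled to controls: 0 for no effect and ±100 for the full control effect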)
How it was run: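 Antagonist-mode qHTS: compound titrations added to GRE-bla HeLa cells, then dexamethasone 2 nM final; 18 h, 37 C. CCF4 FRET fluorescence normalized to dexamethasone and DMSO; IC50 from Hill fit.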

[3] = target: Peroxisome proliferator-activated receptor delta (Homo sapiens) (UniProt Q03181); assay: qHTS assay for small molecule agonists of peroxisome proliferator-activated receptor delta signaling (AID 588534);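 also: 0% = DMSO basal wells and 100% = positive control agonist at 10 µM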
Sequence of Peroxisome proliferator-activated receptor delta (Homo sapiens) (Q03181 whole entry, looked up): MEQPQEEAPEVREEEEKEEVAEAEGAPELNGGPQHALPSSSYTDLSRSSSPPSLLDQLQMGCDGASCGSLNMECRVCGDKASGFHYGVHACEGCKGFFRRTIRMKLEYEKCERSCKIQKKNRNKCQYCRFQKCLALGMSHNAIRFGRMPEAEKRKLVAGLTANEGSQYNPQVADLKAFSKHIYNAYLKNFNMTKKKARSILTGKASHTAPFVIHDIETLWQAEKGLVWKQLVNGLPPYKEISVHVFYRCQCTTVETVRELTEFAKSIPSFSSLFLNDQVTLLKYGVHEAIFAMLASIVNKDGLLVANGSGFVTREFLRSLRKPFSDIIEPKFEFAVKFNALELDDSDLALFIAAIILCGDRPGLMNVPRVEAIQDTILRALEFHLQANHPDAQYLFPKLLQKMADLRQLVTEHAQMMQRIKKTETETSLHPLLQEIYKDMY
How it was run: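 Reporter cells were plated and held 5 hrs at 37 C before compounds were added. After 18 hrs at 37 C, CCF4 dye was loaded for 2 hrs at RT and fluorescence measured.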

[4] = qHTS assay for small molecule antagonists of peroxisome proliferator-activated receptor delta signaling (AID 588535; active = well fitted inhibition curve with a large enough effect in the signal ratio, with a control signal flat, not every such curve was filed as active; the % refers to the signal ratio;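 as to max response: cells co-treated with a PPAR-delta agonist as stimulator during compound exposure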); settings: HEK293T PPARd-UAS-bla, beta-lactamase FRET ratio, 18 h; 460 nm channel
How it was run: (§1)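 GeneBLAzer PPAR-delta-UAS-bla HEK293T cells in medium with 2% charcoal/dextran FBS were preincubated 5 hrs at 37 C, then given compounds, incubated 18 hrs at 37 C, and read by CCF4 beta-lactamase fluorescence; IC50 from Hill fits.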

[5] = target: Peroxisome proliferator-activated receptor delta (Homo sapiens) (UniProt Q03181); assay: as above
How it was run: as §1

[6] = target: Peroxisome proliferator-activated receptor gamma (Homo sapiens) (UniProt P37231); assay: qHTS assay for small molecule agonists of peroxisome proliferator-activated receptor gamma signaling (AID 588536; active = well fitted curve in the direction sought with a large enough effect in the signal ratio, with a control signal flat, not every such curve was filed as active; the % refers to the signal ratio;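 also: 0% = DMSO basal wells and 100% = rosiglitazone at 2 µM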)
Sequence of Peroxisome proliferator-activated receptor gamma (Homo sapiens) (P37231 whole entry, looked up): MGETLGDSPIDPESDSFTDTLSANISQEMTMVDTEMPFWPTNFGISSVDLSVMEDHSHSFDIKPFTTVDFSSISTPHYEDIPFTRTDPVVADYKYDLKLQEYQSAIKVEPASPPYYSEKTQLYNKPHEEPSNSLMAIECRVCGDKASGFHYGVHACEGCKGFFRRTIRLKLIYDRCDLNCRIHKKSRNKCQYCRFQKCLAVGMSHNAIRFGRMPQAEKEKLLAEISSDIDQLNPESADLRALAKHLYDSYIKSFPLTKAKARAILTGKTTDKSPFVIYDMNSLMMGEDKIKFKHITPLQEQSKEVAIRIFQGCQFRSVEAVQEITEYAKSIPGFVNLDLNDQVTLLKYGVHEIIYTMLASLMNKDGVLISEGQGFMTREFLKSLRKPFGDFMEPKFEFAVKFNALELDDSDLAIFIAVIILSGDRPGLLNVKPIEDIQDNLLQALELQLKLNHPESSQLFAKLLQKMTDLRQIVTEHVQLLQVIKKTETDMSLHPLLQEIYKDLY
How it was run: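 Ratiometric blue/green fluorescence (405 nm excitation; 460 and 530 nm emission) from CCF4-loaded HEK293 reporter cells serves as signal. Exposure to test compounds lasts 16 h at 37 C in medium containing 1% charcoal/dextran-treated serum.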

[7] = target: Peroxisome proliferator-activated receptor gamma (Homo sapiens) (UniProt P37231); assay: qHTS assay for small molecule antagonists of peroxisome proliferator-activated receptor gamma signaling (AID 588537; active = well fitted inhibition curve with a large enough effect in the signal ratio, with a control signal flat, not every such curve was filed as active; the % refers to the signal ratio;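 also: reporter cells co-stimulated with 50 nM rosiglitazone agonist during compound treatment; % of control where 0% means no effect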)
How it was run: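 PPAR-gamma-UAS-bla HEK293 cells (3000/well, 1% charcoal/dextran-stripped FBS) were preincubated 6-6.5 h at 37 C, given titrated compounds, then stimulated with 50 nM rosiglitazone for 16 h. Beta-lactamase activity was read with CCF4 dye; IC50 came from Hill fits.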

[8] = target: Vitamin D3 receptor (Homo sapiens) (UniProt P11473); assay: qHTS assay for small molecule antagonists of vitamin D receptor signaling (AID 588541);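 also: receptor activated by calcitriol during compound treatment; series mostly up to about 77 µM; % is scaled to controls: 0 for no effect and ±100 for the full control effect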
Sequence of Vitamin D3 receptor (Homo sapiens) (P11473 whole entry, looked up): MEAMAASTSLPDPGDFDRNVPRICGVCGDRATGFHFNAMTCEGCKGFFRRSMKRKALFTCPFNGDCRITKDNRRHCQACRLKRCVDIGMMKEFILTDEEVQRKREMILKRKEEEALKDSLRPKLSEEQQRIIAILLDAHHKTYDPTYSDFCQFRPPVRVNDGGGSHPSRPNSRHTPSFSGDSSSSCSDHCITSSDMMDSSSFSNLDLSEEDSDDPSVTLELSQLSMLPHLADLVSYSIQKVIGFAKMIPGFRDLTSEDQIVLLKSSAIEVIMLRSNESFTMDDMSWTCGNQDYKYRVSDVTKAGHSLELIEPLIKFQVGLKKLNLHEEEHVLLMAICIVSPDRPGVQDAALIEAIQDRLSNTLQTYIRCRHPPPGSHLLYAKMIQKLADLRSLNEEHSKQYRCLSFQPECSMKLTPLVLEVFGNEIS
How it was run: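 VDR-UAS-bla HEK293T cells (2000/well, 2% charcoal-stripped FBS) were treated with titrated compounds plus 1-alpha,25-dihydroxyvitamin D3 (50 nM or 3 nM final) for 16 h at 37 C. CCF4 beta-lactamase fluorescence was read; Hill fits gave IC50.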

[9] = target: Vitamin D3 receptor (Homo sapiens) (UniProt P11473); assay: qHTS assay for small molecule agonists of vitamin D receptor signaling (AID 588543);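 also: 0% = DMSO basal and 100% = reference agonist control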
How it was run: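 VDR-UAS-bla HEK293T cells, 2000/well, 2% charcoal-stripped FBS; compound titration 16 h at 37 C; CCF4 beta-lactamase ratio read. Normalized to 50 nM 1-alpha,25-dihydroxyvitamin D3 (100%) and DMSO; Hill fit gives EC50, efficacy.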

[10] = qHTS assay for small molecule agonists of retinoid X receptor alpha signaling (AID 588544); settings: HEK293T RXRa-UAS-bla, beta-lactamase reporter, 18 h; 530 nm emission;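 as to activation: 0% = DMSO basal wells and 100% = reference agonist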
[11] = target: Retinoic acid receptor RXR-alpha (Homo sapiens) (UniProt P19793); assay: as above
Sequence of Retinoic acid receptor RXR-alpha (Homo sapiens) (P19793 whole entry, looked up): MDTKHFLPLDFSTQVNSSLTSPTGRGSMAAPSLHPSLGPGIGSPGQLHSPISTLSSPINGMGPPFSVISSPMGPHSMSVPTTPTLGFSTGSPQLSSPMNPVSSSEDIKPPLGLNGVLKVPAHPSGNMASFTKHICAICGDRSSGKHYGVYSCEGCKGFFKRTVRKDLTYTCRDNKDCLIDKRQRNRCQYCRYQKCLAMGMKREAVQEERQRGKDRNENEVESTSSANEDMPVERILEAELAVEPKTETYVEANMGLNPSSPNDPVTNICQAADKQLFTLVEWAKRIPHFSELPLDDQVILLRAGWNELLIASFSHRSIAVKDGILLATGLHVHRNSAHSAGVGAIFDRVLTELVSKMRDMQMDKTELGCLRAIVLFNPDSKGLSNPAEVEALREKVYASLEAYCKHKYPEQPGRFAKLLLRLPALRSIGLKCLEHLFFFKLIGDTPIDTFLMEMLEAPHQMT

[12] = target: Thyroid hormone receptor beta (Homo sapiens) (UniProt P10828); assay: qHTS assay for small molecule agonists of thyroid hormone receptor beta signaling (AID 588545);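 also: 0% = DMSO only and 100% = 10 nM T3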
Sequence of Thyroid hormone receptor beta (Homo sapiens) (P10828 whole entry, looked up): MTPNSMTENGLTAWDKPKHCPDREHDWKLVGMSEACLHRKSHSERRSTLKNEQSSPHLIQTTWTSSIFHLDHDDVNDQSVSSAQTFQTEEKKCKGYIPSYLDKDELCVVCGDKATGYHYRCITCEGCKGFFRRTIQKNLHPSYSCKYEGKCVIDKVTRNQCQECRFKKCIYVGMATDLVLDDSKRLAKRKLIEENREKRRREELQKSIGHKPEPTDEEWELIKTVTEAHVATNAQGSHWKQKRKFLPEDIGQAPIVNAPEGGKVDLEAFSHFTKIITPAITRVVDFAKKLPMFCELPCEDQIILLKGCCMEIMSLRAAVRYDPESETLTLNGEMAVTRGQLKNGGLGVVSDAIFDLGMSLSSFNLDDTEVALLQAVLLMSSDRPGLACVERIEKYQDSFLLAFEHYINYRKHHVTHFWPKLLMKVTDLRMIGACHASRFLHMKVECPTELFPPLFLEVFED
How it was run: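 Efficacy and EC50 values derive from Hill fits of qHTS titration data, normalized to 10 nM T3 and DMSO-only wells. HEK 293 reporter cells were stimulated for 18 hrs at 37 C, with beta-lactamase activity measured by CCF4 fluorescence.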

[13] = qHTS assay for small molecule antagonists of retinoid X receptor alpha signaling (AID 588546; active = well fitted inhibition curve with a large enough effect in the signal ratio, with a control signal flat, not every such curve was filed as active; the % refers to the signal ratio;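 also: cells stimulated with 9-cis-retinoic acid as agonist; % is scaled to controls: 0 for no effect and ±100 for the full control effect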); settings: HEK293T RXRa-UAS-bla, beta-lactamase ratio, antagonist mode; measured here: W530 green channel, cytotoxicity proxy
How it was run: (§2)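 Beta-lactamase reporter inhibition, read as CCF4 fluorescence ratio (ex 405, em 460/530 nm) after 2 h at RT. HEK293T UAS-bla cells, 2500/well, were stimulated with 9-cis-RA at 500 or 100 nM final alongside test compound for 18 h at 37 C.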

[14] = target: Retinoic acid receptor RXR-alpha (Homo sapiens) (UniProt P19793); assay: as above; settings: HEK293T RXRa-UAS-bla, beta-lactamase ratio, antagonist mode
How it was run: as §2

[15] = qHTS assay for small molecule activators of the p53 signaling pathway (AID 651743; active = well fitted activation curve with a large enough effect in the signal ratio, not every such curve was filed as active; the % refers to the signal ratio; also: series mostly up to about 92 µM; % of control where 0% means no effect); settings: HCT-116 p53RE-bla, beta-lactamase FRET ratio, 16 h; activation: stronger effect = higher value
How it was run: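 p53RE-bla HCT-116 cells with a stably integrated beta-lactamase reporter under p53 response elements were plated, rested 5 hours at 37 C/5% CO2, then exposed to compounds in DMSO for 16 hours at 37 C. LiveBLAzer B/G FRET substrate was read after 2 hours at room temperature.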

[16] = qHTS assay for small molecule activators of the nuclear factor-kappa B (NF-kB) signaling pathway (AID 651749; active = well fitted activation curve with a large enough effect in the signal ratio; the % refers to the signal ratio; also: series mostly up to about 77 µM; % of control where 0% means no effect); settings: NF-kB-bla ME-180 cells, beta-lactamase FRET ratio, 16 h; activation: stronger effect = higher value
How it was run: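 ME-180 cells stably carrying a beta-lactamase reporter under an NF-kB response element were exposed to compound or DMSO vehicle for 16 hr at 37C, 5% CO2. Pathway activation was read by FRET, since reporter expression disrupts FRET.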

[17] = qHTS assay for environmental chemicals that activate the Aryl hydrocarbon Receptor (AhR) signaling pathway (AID 651777; active = well fitted curve in the direction sought with a large enough effect; an effect the other way counts as inactive or inconclusive; also: nearly all actives have a fitted effect of over 15% in size; also: potency is read from the fitted curve at half-maximal effect; as to activation: % of control where 0% means no effect); settings: 1A2-DRE human hepatoma cells, luciferase, 24 h; activation: stronger effect = higher value
How it was run: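 Human hepatoma 1A2-DRE cells, stably carrying a dioxin response element and CYP1A2 promoter driving luciferase, were exposed to compounds for 24 hr at 37 C and 5% CO2. Luciferase signal was then read after 30 min One-Glo at room temperature.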

[18] = target: Peroxisome proliferator-activated receptor alpha (Homo sapiens) (UniProt Q07869); assay: qHTS assay for small molecule agonists of the peroxisome proliferator-activated receptor alpha (PPARalpha) signaling pathway (AID 651778; active = well fitted curve in the direction sought with a large enough effect; an effect the other way counts as inactive or inconclusive; also: % of control where 0% means no effect); settings: PathHunter PPARalpha complementation, chemiluminescence, 6 h; max response: stronger effect = higher value
Sequence of Peroxisome proliferator-activated receptor alpha (Homo sapiens) (Q07869 whole entry, looked up): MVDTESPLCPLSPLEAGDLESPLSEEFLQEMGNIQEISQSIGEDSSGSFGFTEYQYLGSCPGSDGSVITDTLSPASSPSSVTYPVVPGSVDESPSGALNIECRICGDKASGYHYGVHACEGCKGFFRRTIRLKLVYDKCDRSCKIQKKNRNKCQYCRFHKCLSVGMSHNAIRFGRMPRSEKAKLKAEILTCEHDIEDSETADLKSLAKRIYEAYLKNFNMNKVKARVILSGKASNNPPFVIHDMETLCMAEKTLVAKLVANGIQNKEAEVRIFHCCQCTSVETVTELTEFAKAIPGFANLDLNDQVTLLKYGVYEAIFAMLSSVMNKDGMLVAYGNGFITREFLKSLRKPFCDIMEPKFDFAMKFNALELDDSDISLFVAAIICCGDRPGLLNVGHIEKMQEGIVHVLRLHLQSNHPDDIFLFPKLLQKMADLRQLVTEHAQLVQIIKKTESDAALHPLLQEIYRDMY
How it was run: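 Cells plated at 2,000/well and held overnight at 37 C, 5% CO2, then compound added by pin tool for 6 hr; after PathHunter detection reagent and 60 min at room temperature, chemiluminescence from enzyme complementation was read.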

[19] = qHTS assay for small molecule agonists of the antioxidant response element (ARE) signaling pathway measured by Nrf2-dependant transcriptional activity (AID 720636; active = well fitted curve in the direction sought with a large enough effect in the repeat runs; an effect the other way counts as inactive or inconclusive; also: % of control where 0% means no effect)
How it was run: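 ARE-luc HepG2 cells carrying an Nrf2-responsive luciferase reporter were plated in medium with 1% dialyzed FBS, left 6 hr at 37 C to attach, then exposed to compound for 16 hr. Luciferase luminescence was read after ONE-Glo addition.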

[20] = qHTS assay for small molecule agonists of the antioxidant response element (ARE) signaling pathway measured by Nrf2-dependant transcriptional activity - cell viability counter screen (AID 720653; active = well fitted curve in the direction sought with a large enough effect in the repeat runs; an effect the other way counts as inactive or inconclusive; also: % is scaled to controls: 0 for no effect and ±100 for the full control effect); settings: ARE-bla HepG2 viability, CellTiter-Glo ATP luminescence, 16 h; max response: stronger effect = lower value
How it was run: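 ARE-bla HepG2 cells (2,000/well) rested 5 hrs at 37C/5% CO2, then exposed to compounds in DMSO for 16 hrs. Viability was read in the same wells as intracellular ATP by luminescence, 30 min at room temperature after reagent addition.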

[21] = qHTS assay for cell viability of HEK293 cells (AID 743288; active = well fitted curve in the direction sought with a large enough effect; an effect the other way counts as inactive or inconclusive; also: % is scaled to controls: 0 for no effect and ±100 for the full control effect; nearly all actives have a fitted effect of over 50% in size); settings: ATP luminescence (CellTiter-Glo), 18 h; max response: stronger effect = lower value
How it was run: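 Parental HEK293 cells, 2,000 per well, preincubated at least 5 h at 37 C, then exposed to compounds in DMSO for 18 h at 37 C. Viability by CellTiter-Glo ATP luminescence after 30 min at room temperature.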

[22] = qHTS assay for cell viability of the p53RE-bla HCT-116 cell line (AID 743292; active = well fitted curve in the direction sought with a large enough effect; an effect the other way counts as inactive or inconclusive; also: % is scaled to controls: 0 for no effect and ±100 for the full control effect; nearly all actives have a fitted effect of over 55% in size)
How it was run: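 CellSensor p53RE-bla HCT-116 cells, 4,000/well, preincubated 5 h at 37 C, then exposed to compounds in DMSO for 16 h at 37 C. Viability read as CellTiter-Glo luminescence (intracellular ATP) after 30 min at room temperature.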

[23] = target: Nuclear receptor subfamily 1 group I member 2 (Rattus norvegicus) (UniProt Q9R1A7); assay: qHTS assay for small molecule activators of the rat pregnane X receptor (rPXR) signaling pathway (AID 651751; call rule not given here; also: 0% is about no effect); settings: rPXR reporter cells, luciferase (One-Glo), 24 h
Sequence of Nuclear receptor subfamily 1 group I member 2 (Rattus norvegicus) (Q9R1A7 whole entry, looked up): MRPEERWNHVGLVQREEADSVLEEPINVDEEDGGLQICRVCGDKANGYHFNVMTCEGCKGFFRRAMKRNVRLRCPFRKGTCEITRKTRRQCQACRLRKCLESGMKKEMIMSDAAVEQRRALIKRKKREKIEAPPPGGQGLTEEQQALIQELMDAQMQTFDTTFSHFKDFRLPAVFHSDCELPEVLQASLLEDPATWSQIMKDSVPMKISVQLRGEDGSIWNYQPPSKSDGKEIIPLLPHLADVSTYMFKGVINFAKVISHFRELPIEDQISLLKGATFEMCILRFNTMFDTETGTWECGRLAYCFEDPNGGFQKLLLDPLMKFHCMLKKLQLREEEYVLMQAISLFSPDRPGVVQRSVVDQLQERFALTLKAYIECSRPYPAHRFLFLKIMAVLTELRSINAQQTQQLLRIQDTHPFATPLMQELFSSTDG

[24] = target: Bile acid receptor (Homo sapiens) (UniProt Q96RI1); assay: qHTS assay for small molecule agonists of farnesoid X receptor signaling (AID 588527); settings: HEK293T FXR-UAS-bla, beta-lactamase ratio, 16 h; activation: stronger effect = higher value;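 also: series mostly up to about 77 µM; 0% = vehicle basal and 100% = reference agonist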
Sequence of Bile acid receptor (Homo sapiens) (Q96RI1 whole entry, looked up): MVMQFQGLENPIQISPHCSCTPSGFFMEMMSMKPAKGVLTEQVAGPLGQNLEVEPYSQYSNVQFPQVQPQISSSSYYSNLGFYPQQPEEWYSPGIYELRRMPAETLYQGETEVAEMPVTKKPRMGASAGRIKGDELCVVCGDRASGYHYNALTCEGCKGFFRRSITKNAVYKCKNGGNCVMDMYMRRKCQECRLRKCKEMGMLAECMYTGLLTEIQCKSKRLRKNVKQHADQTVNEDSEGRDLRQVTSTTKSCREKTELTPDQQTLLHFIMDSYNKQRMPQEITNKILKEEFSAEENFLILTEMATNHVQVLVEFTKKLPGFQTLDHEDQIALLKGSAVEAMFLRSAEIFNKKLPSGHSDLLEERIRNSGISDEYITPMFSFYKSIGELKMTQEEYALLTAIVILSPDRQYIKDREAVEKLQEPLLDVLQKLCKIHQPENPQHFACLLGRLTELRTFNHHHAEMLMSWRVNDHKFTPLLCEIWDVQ
How it was run: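 Agonist-mode beta-lactamase reporter in GeneBLAzer FXR-UAS-bla HEK293T cells, titration up to 92 uM, 16 h exposure at 37 C, CCF4 fluorescence. Response scaled to DMSO (0%) and 100 uM chenodeoxycholic acid (100%), then Hill-fitted for EC50 and efficacy.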

[25] = target: Cytochrome P450 3A4 (Homo sapiens) (UniProt P08684); assay: qHTS Assay for Inhibitors and Substrates of Cytochrome P450 3A4 (AID 884; active = well fitted curve in the direction sought with a large enough effect; an effect the other way counts as inactive or inconclusive; also: potency is read from the fitted curve at half-maximal effect; nearly all actives have a fitted effect of over 50% in size)
Sequence of Cytochrome P450 3A4 (Homo sapiens) (P08684 whole entry, looked up): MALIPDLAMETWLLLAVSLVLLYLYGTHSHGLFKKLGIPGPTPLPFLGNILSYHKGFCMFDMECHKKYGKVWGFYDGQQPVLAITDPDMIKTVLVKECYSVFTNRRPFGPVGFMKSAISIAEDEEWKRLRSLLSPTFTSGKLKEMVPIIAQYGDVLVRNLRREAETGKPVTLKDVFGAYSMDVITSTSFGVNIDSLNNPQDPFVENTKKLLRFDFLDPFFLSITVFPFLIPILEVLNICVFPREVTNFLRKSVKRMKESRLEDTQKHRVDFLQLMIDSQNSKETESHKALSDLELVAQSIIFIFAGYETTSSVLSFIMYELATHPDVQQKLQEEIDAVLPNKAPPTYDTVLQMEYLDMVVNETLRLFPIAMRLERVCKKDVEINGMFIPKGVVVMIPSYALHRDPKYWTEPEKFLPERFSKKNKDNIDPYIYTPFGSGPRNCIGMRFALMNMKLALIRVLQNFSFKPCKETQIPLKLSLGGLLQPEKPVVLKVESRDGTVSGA
How it was run: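 20 nM human CYP3A4 with 25 uM Luciferin-PPXE (at KM) in 200 mM KPO4, preincubated 10 min with compound; NADPH regeneration started a 60 min RT reaction. Luciferin detected by luminescence, normalized to 57 uM ketoconazole as full inhibition.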

[26] = target: Cytochrome P450 3A4 (Homo sapiens) (UniProt P08684); assay: qHTS Assay for Activators of Cytochrome P450 3A4 (AID 885; active = well fitted curve in the direction sought with a large enough effect; an effect the other way counts as inactive or inconclusive; also: nearly all actives have a fitted effect of over 65% in size)
How it was run: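 Signal was normalized against complete inhibition by 57 uM ketoconazole. The reaction used 20nM CYP3A4 with 25uM Luciferin-PPXE, 10-min compound preincubation and a 60-min NADPH-supported step at RT.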

[27] = target: Voltage-gated inwardly rectifying potassium channel KCNH2 (Homo sapiens) (UniProt Q12809); assay: qHTS Assay for Small Molecule Inhibitors of the Human hERG Channel Activity (AID 588834; active = well fitted curve in the direction sought with a large enough effect; an effect the other way counts as inactive or inconclusive;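 also: top concentration of the series differs between compounds; % is scaled to controls: 0 for no effect and ±100 for the full control effect; lower thallium flux fluorescence means stronger hERG block; nearly all actives have a fitted effect of over 50% in size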)
How it was run: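 U2OS cells BacMam-transduced with hERG, 2000 cells/well, compound ~10 min at 37 °C before stimulation buffer. FluxOR thallium flux fluorescence read kinetically on FDSS; decrease indicates block; AC50 from Hill fits.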

[28] = qHTS assay for small molecule agonists of the antioxidant response element (ARE) signaling pathway (AID 651741; active = well fitted activation curve with a large enough effect in the signal ratio; the % refers to the signal ratio; also: potency is read from the fitted curve at half-maximal effect; as to activation: % of control where 0% means no effect)
How it was run: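 ARE-bla HepG2 cells (beta-lactamase reporter under ARE control) were plated at 2,000 cells/well, preincubated 5 h at 37 C/5% CO2, then treated with DMSO-dissolved compounds for 16 h at 37 C; LiveBLAzer B/G FRET substrate added, fluorescence read after 2 h at room temperature.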

CCOP(=S)(Oc1cnc(C(C)(C)C)nc1)OC(C)C (stereo not drawn)
-24.6%: max response [4]
10.2%: max response [13]
-5.29%: max response [10]
inactive: activation [1] 2.58% | Potency [2] | outcome [3] | Potency [5] | Potency [6] | Potency [7] | Potency [8] | outcome [9] | Potency [11] | Potency [12] | max response [14] 1.44% | activation [15] -2.32% | activation [16] -0.139% | activation [17] 6.61% | max response [18] -0.258% | Potency [19] | max response [20] -5.89% | max response [21] -6.73% | Potency [22] | max response [23] 6.76%

Nc1cccc(C(F)(F)F)c1
inactive: activation [24] -1.94% and -0.257% | outcome [3] | Potency [7] | activation [15] -3.34%

CCOC(=O)[C@H](C)Oc1ccc(Oc2nc3ccc(Cl)cc3o2)cc1
inactive: activation [24] -2.5% | Potency [12]

Cc1ccc2ccc3cccc4ccc1c2c34
inactive: Potency [26] | activation [24] -4.07% | outcome [3] | Potency [27]
active: Potency [25] 25.1 µM

Cc1nn(C)c(Oc2ccccc2)c1/C=N/OCc1ccc(C(=O)OC(C)(C)C)cc1
active: Potency [28] 0.154 µM
inactive: activation [24] 6.71%

CN(C)c1ccc(Cc2ccc(N(C)C)cc2)cc1
inactive: Potency [26] | activation [24] -1.47% | outcome [3] | Potency [28]

c1ccc2c(c1)ccc1c3ccccc3ccc21
active: Potency [17] 11.2 µM
inactive: activation [24] -1.28% | outcome [3]
